Bioassay records deposited in PubChem by several laboratories.
Sampled rows, rich in hits. Any-hit rate of the full collection: about 7%.
ADAM17 inh: ADAM17 inhibition, QFRET primary screen. actives 0.83% (n = 370,000). recombinant ADAM17, EDANS/DABCYL FRET peptide cleavage. inhibition, % at 6.95 µM. AID 720648. P78536;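 active means inhibition above the mean of compounds lying between control limits plus 3 SD, set per campaign, cut at about 8.5% in these data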;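 further: 0% = DMSO-only wells as the low control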
ADAM10 inh: inhibits human ADAM10; recombinant ADAM10, EDANS/DABCYL FRET peptide cleavage, 3 h; inhibition, % at 7 µM; actives 0.62% (n = 370,000);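 active means inhibition above a per-campaign cutoff equal to the mean of compounds falling between control-based bounds plus 3 SD, cut at about 20% in these data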;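 further: 0% = DMSO wells while the 100% control is not disclosed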
KLK7 zymogen act: activates the human kallikrein-7 zymogen. P49862. purified proKLK7, EDANS-DABCYL substrate fluorescence; 100% is mature enzyme control, 0% vehicle. activation, % at 7 µM. actives 0.9% (n = 370,000);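 active means activation above the mean of all tested compounds plus 3 SD, computed per campaign excluding outliers beyond control limits, cut at about 13% in these data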
AHR activator: human AHR activation; P35869; AID 2796; activation, % at 5 µM; actives 2.5% (n = 320,000); AHR-responsive luciferase reporter cells, luminescence; in the data active means activation above about 47%;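 further: 0% = vehicle wells and 100% = reference agonist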
Target sequence (P35869 whole entry, looked up): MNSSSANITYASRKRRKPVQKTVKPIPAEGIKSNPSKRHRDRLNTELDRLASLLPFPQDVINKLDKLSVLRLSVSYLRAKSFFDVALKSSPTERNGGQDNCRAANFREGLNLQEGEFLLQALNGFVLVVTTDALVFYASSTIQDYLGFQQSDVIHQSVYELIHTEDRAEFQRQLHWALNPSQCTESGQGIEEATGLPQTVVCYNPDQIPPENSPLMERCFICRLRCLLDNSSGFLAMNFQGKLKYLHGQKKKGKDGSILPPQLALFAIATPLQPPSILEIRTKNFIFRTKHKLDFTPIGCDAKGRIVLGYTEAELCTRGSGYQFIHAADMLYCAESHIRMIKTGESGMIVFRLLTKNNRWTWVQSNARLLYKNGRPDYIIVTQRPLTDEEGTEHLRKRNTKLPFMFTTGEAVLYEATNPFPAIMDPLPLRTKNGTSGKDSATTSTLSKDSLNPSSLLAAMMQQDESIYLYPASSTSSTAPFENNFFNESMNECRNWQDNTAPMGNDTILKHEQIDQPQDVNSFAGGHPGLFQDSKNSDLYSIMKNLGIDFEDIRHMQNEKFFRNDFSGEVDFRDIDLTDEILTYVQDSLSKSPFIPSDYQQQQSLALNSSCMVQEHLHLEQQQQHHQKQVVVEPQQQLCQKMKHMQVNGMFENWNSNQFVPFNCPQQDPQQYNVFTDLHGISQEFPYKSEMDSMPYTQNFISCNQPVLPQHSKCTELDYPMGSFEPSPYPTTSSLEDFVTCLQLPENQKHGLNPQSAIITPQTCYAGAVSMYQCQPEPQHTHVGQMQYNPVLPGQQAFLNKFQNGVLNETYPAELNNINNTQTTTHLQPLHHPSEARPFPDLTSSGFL
rCAG binder: molecules binding r(CAG) RNA repeats; r(CAG) RNA repeat, TO-PRO-1 dye displacement fluorescence; inhibition, % at 3 µM; actives 1.3% (n = 370,000); AID 651821;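 active means inhibition above the plate cutoff, the mean of all test compounds on that plate plus 3 SD, cut at about 35% in these data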;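 further: 0% = DMSO alone and 100% = 100 µM mitoxantrone as full dye displacement; higher means more dye released from RNA so lower well fluorescence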
GRIN3A LBD mod: NR3A (human) ligand-binding domain modulation. NR3A LBD differential scanning fluorimetry, Tm shift; 0% = protein alone, 100% = glycine-bound protein. Tm shift relative to glycine control, % at 25 µM. actives 2.5% (n = 340,000). AID 1259313;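 active means melting temperature shift of at least 10% of the positive control shift, at one fixed dose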
ADAM10 ctr: inhibits human ADAM10 in ADAM17 exosite counter-screen | shares compounds with ADAM17 inh | recombinant ADAM10, EDANS/DABCYL FRET peptide cleavage, 3 h | inhibition, % at 6.95 µM | actives 47% (n = 2,900);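 active means mean inhibition over the triplicate runs exceeds the activity threshold set in the earlier primary screen, cut at about 20% in these data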;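 further: 0% = DMSO wells and 100% = marimastat wells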
ADAM17 confirm: human ADAM17 inhibition, confirmation; actives 65% (n = 2,900); recombinant ADAM17, EDANS/DABCYL QFRET peptide cleavage; shares compounds with ADAM17 inh; inhibition, % at 6.95 µM;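 active means mean inhibition across replicates above the hit cutoff set in the primary screen, cut at about 8.5% in these data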;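 further: 0% = DMSO wells and 100% = marimastat wells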
Starred values were filed as active, the others as inactive.

Results for CCOC(=O)c1c(O)cc(OC)cc1CCc1ccccc1 ?
ADAM17 inh: 9.9*; ADAM10 inh: -2; KLK7 zymogen act: 0; rCAG binder: 13; GRIN3A LBD mod: 2; ADAM10 ctr: 9; ADAM17 confirm: 8

Results for O=C(NCc1ccc2c3c(cccc13)C(=O)N2)c1cccs1 ?
ADAM17 inh: -24; ADAM10 inh: -56; KLK7 zymogen act: 6; rCAG binder: 2; GRIN3A LBD mod: -3

Results for COC(=O)[C@H](CC(C)C)NCc1cccc(CN[C@@H](CC(C)C)C(=O)OC)c1 ?
ADAM17 inh: 8.9*; ADAM10 inh: 7; KLK7 zymogen act: -1; AHR activator: 0; rCAG binder: -4; GRIN3A LBD mod: 4; ADAM10 ctr: 7; ADAM17 confirm: 3

What do the screens show for `COC(=O)CN1C(c2ccc(Cl)cc2)=Nc2ccc(Cl)cc2C1c1ccccc1` (centres undefined)?
ADAM17 inh: 9.0*; ADAM10 inh: 12; KLK7 zymogen act: 0; AHR activator: 17; rCAG binder: 5; GRIN3A LBD mod: 0; ADAM10 ctr: 23*; ADAM17 confirm: 13*

How did Cn1c(=O)c2[nH]c(SCC(=O)N3CCN(c4cccc(C(F)(F)F)c4)CC3)nc2n(C)c1=O do in these assays?
ADAM17 inh: -2; ADAM10 inh: 0; KLK7 zymogen act: 1; rCAG binder: 11

What do the screens show for `c1ccc(Cc2cnc(N3CCN(Cc4cccc(-c5ccsc5)n4)CC3)nc2)cc1`?
ADAM17 inh: 2; ADAM10 inh: -3; KLK7 zymogen act: 0; rCAG binder: 3

What do the screens show for `CN(C)c1ccc(NC(=O)c2ccc(COc3cccc(Cl)c3)o2)cc1`?
ADAM17 inh: 10*; ADAM10 inh: 17; KLK7 zymogen act: 0; AHR activator: 71*; rCAG binder: 1; GRIN3A LBD mod: -3; ADAM10 ctr: 18; ADAM17 confirm: 12*

What do the screens show for `COc1ccc(NC(=O)C(OC(=O)c2ccc([N+](=O)[O-])o2)c2ccccc2)cc1Cl` (centres undefined)?
ADAM17 inh: 9.8*; ADAM10 inh: 5; KLK7 zymogen act: -1; AHR activator: 2; rCAG binder: 26; GRIN3A LBD mod: 2; ADAM10 ctr: 25*; ADAM17 confirm: 12*

What do the screens show for `COCC(C)n1c(SCC(=O)NC(=O)NCc2ccccc2)nc2ccccc2c1=O` (centres undefined)?
ADAM17 inh: 10*; ADAM10 inh: 12; KLK7 zymogen act: 0; AHR activator: 0; rCAG binder: 1; GRIN3A LBD mod: 3; ADAM10 ctr: 15; ADAM17 confirm: 7

Results for C[C@@H](OC(=O)N1CCCCC1)[C@H]1O[C@]2(C)CCCC[C@H]1O2 ?
ADAM17 inh: 9.4*; ADAM10 inh: 9; KLK7 zymogen act: 0; AHR activator: -2; rCAG binder: -1; GRIN3A LBD mod: 0; ADAM10 ctr: 13; ADAM17 confirm: 9

Results for CCCCCCC[C@H](N)[C@H](O)C(=O)N(C)[C@@H](CCS(C)=O)C(=O)N[C@@H](Cc1ccc(O)cc1)C(=O)O (some centres undefined) ?
ADAM17 inh: -5; ADAM10 inh: -11

Results for CCN(CCNC(=O)Nc1ccc(Cl)cc1)c1ccccc1 ?
ADAM17 inh: 9.8*; ADAM10 inh: 16; KLK7 zymogen act: 1; AHR activator: 36; rCAG binder: -1; GRIN3A LBD mod: 22*; ADAM10 ctr: 37*; ADAM17 confirm: 19*

What do the screens show for `COc1ccc(-c2nnc(SCC(=O)NN=C/C=C\c3ccco3)n2-c2ccc(OC)cc2)cc1`?
ADAM17 inh: 3; ADAM10 inh: 4; KLK7 zymogen act: 0; rCAG binder: 11

Results for CCN(CC(O)Cn1c2ccccc2c2ccccc21)S(=O)(=O)c1ccc(C)cc1 (centres undefined) ?
ADAM17 inh: 11*; ADAM10 inh: 18; KLK7 zymogen act: 0; AHR activator: 23; rCAG binder: 7; GRIN3A LBD mod: 3; ADAM10 ctr: 28*; ADAM17 confirm: 14*

How did O=[N+]([O-])c1cccc(-c2nc(-c3ccccc3)c(-c3cccs3)[nH]2)c1 do in these assays?
ADAM17 inh: -6; ADAM10 inh: -2; KLK7 zymogen act: 0; AHR activator: 24; rCAG binder: 5; GRIN3A LBD mod: 5

Results for COc1ccc(Cn2c(=S)[nH]c3cc(OC)c(OC)cc3c2=O)cc1 ?
ADAM17 inh: 1; ADAM10 inh: 4; KLK7 zymogen act: 0; AHR activator: 2; rCAG binder: -1; GRIN3A LBD mod: 0

Results for COc1cc2c(cc1NC(=O)CSc1nnc(-c3ccccc3C)n1Cc1ccco1)oc1ccccc12 ?
ADAM17 inh: 10*; ADAM10 inh: 19; KLK7 zymogen act: 0; rCAG binder: 12; ADAM10 ctr: 22*; ADAM17 confirm: 15*

Results for C=CCNc1cccc2c1S(=O)(=O)N[C@H](CC(C)C)CO2 ?
ADAM17 inh: -2; ADAM10 inh: -6; KLK7 zymogen act: 0; rCAG binder: 1

Results for COc1cc(NC(=O)CSc2nc(C)cc(=O)[nH]2)cc(OC)c1 ?
ADAM17 inh: 0; ADAM10 inh: -12; KLK7 zymogen act: 1; rCAG binder: 1

Results for COc1ccccc1NC(=O)CC(=O)c1cccc([N+](=O)[O-])c1 ?
ADAM17 inh: 4; ADAM10 inh: 10; KLK7 zymogen act: 0; AHR activator: 5; rCAG binder: 12; GRIN3A LBD mod: 6

How did O=C(Nc1ccc2c(c1)OCCO2)c1cncc(Br)c1 do in these assays?
ADAM17 inh: 1; ADAM10 inh: 0; KLK7 zymogen act: 0; AHR activator: 18; rCAG binder: -1; GRIN3A LBD mod: 2

What do the screens show for `O=C(N[C@@H](Cc1ccccc1)C(=O)OCc1ccccc1)c1nc[nH]c1C(=O)N1CCN(c2ccccc2)CC1`?
ADAM17 inh: 11*; ADAM10 inh: 19; KLK7 zymogen act: 0; AHR activator: 2; rCAG binder: 1; GRIN3A LBD mod: -10; ADAM10 ctr: 27*; ADAM17 confirm: 15*
